Experimental findings from PubChem BioAssay (NCI) are described below.

About 83,000 compounds went through this panel and 20% of them were active in at least one assay; those are over-represented in the sample as a whole.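 The test compound was applied at a single concentration to cells in 96-well plates for 48 hours, and percent growth was recorded.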 Values without a mark were called inactive. The source made the active and inactive calls. The calls were made as follows: active = growth percent below 10; inactive = the rest.

Assay in all cases: NCI-60 one-dose screen, 48 h (100 = growth as untreated, 0 = no growth, -100 = all killed)
Common to all, as to conditions: 10 µM unless noted

Assay [1] deals with SR leukemia.
The subject of assay [2] is RPMI-8226 leukemia.
Assay [3] concerns OVCAR-8 ovarian.
In assay [4] the test system is OVCAR-5 ovarian.
The subject of assay [5] is OVCAR-4 ovarian.
The test system of assay [6] is SK-OV-3 ovarian.
Assay [7] has as its system IGROV1 ovarian.
Assay [8] relates to OVCAR-3 ovarian.
Assay [9] relates to HS 578T breast.
Assay [10] relates to NCI/ADR-RES ovarian.
Assay [11] concerns T-47D breast.
Assay [12] deals with BT-549 breast.
For assay [13], the system named is MDA-MB-435 melanoma.
Assay [14] relates to SW-620 colon.
Assay [15] relates to MCF7 breast.
Assay [16] has as its system HCT-116 colon.
The subject of assay [17] is HCC-2998 colon.
Assay [18] deals with KM12 colon.

For the compound `CC1CN(C(C)C)C(=S)N(c2ccccc2)C1=O` (configuration not stated), the growth was 108% in [1]; 120% in assay [2]; 97.6% in [3]; 90.7% in assay [4]; 112% in [5]; 106% in [6]. For the same compound, the growth is 81.5% in assay [7]; 99.4% in assay [8]; 98% in assay [9]; 92.7% in [10]; 166% in [11]; 101% in assay [12]. Also, the growth in assay [13] was 96.3%; in assay [14] it was 108%; in assay [15], 96.7%; in [16] it was 89.4%; in assay [17] it was 101%; in assay [18] it was 109%.
For the compound `COc1ccc(S(=O)(=O)NCCNc2nccc(-c3c(-c4cccc([N+](=O)[O-])c4)nc4sccn34)n2)cc1`, the growth in [1] is 78.4%; in [2], 74%; in assay [3], 83.7%; in assay [4], 126%; in assay [5] it was 63.1%; in assay [6], 102%. The growth is 67.3% in assay [7]; 88.3% in [8]; 91.1% in assay [9]; 82% in assay [10]; 44.4% in [11]; 72.1% in [12]. Also, the growth is 77.9% in [13]; 128% in assay [14]; 61.3% in [15]; 90% in [16]; 128% in assay [17]; 44.8% in [18].
Take `CCCCCN(CCCCC)CCC[C@@H](C)[C@H]1CC[C@H]2[C@@H]3[C@H](OCCCN)C[C@@H]4C[C@H](OCCCN)CC[C@]4(C)[C@H]3C[C@H](OCCCN)[C@]12C`: the growth was 19.2% in assay [1]; -17.7% (active) in assay [2]; 55.3% in assay [3]; 66.2% in assay [4]; 85.2% in [5]; 93.2% in assay [6]. Moreover, the growth in [7] was 29.6%; in [8] it was 107%; in assay [9], 66.9%; in assay [10], 76%; in assay [11] it was 68.1%; in [12] it was 55%. Further, the growth in assay [13] was -13.6% (active); in assay [14], 45.9%; in [15], 74.8%; in assay [16], 22.7%; in [17], 59.6%; in [18], 22.5%.
On to `CCCCCCCCCCNC(=O)CCl`, for which the growth in assay [1] was 51.4%; in assay [2], 82.3%; in assay [3], 47.8%; in assay [4] it was 111%; in assay [5], 80.3%; in assay [6], 111%. In addition, the growth was 44.1% in [7]; 52.8% in assay [8]; 84.6% in [9]; 73% in assay [10]; 41.1% in assay [11]; 49% in assay [12]. Besides, the growth was 89.6% in assay [13]; 93.3% in assay [14]; 74.5% in assay [15]; 69.3% in [16]; 84.4% in assay [17]; 67.4% in assay [18].
As to `COc1ccc(/C=c2/c(=O)[nH]c3nc4sc(C)c(C)c4c(=O)n23)cc1`, the growth is 53.9% in assay [1]; 82.9% in assay [2]; 77.8% in [3]; 105% in assay [4]; 81.8% in [5]; 102% in assay [6]. The growth in assay [7] was 97.8%; in assay [8] it was 101%; in assay [9], 99.6%; in assay [10], 79.3%; in assay [11] it was 92.7%; in assay [12], 85.1%. The growth in [13] is 86.8%; in [14], 107%; in assay [15] it was 93.6%; in assay [16] it was 93.1%; in assay [17], 113%; in assay [18], 99.2%.
As to `CCCCCCCCCC(=O)Oc1ccc(/C(=C(/C)Cc2cccc(OC)c2)c2ccc(OCCN(C)C)cc2)cc1`, the growth is 106% in assay [1]; 106% in assay [2]; 108% in [3]; 101% in [4]; 115% in [5]; 113% in assay [6]. For the same compound, the growth was 110% in assay [7]; 109% in [8]; 108% in assay [9]; 98.4% in assay [10]; 69.4% in assay [11]; 108% in assay [12]. Moreover, the growth in assay [13] is 103%; in assay [14], 104%; in assay [15], 58.2%; in assay [16] it was 102%; in [17], 100%; in assay [18], 104%.
For the compound `O=C1/C(=C/c2ccc(F)cc2)CN(C(=O)CCN2CCC(=NO)CC2)C/C1=C\c1ccc(F)cc1`, the growth in assay [1] is 4.41% (active); in assay [2] it was -37.6% (active); in [3], 5.09% (active); in assay [4], -53.9% (active); in assay [5], -18.7% (active); in assay [6] it was -0.984% (active). The growth was -29.2% (active) in assay [7]; -60% (active) in [8]; 11.4% in assay [9]; 12.5% in assay [10]; -18.9% (active) in assay [11]; -26.6% (active) in [12]. Also, the growth was -49.9% (active) in [13]; -56.5% (active) in assay [14]; -48.6% (active) in [15]; -65.6% (active) in assay [16]; -83.3% (active) in assay [17]; -77.2% (active) in [18].
On to `C=C(C[n+]1ccccc1)[C@@H]1CC[C@]2(C(=O)OC)CC[C@]3(C)[C@H](CC[C@@H]4[C@@]5(C)CC[C@H](O)C(C)(C)[C@@H]5CC[C@]43C)[C@@H]12`, for which the growth in assay [1] was 108%; in assay [2], 91.1%; in [3], 102%; in [4] it was 102%; in [5], 99.7%; in assay [6], 95%. Further, the growth is 98% in assay [7]; 108% in [8]; 101% in [9]; 103% in assay [10]; 82.5% in assay [11]; 99% in [12]. For the same compound, the growth in [13] was 91.8%; in assay [14], 91.6%; in [15], 97.7%; in assay [16], 97%; in assay [17] it was 104%; in [18] it was 103%.
`COc1cccc2c1C(=O)c1c(O)c3c(c(O)c1C2=O)C[C@@](O)(/C(C)=N/NC(=O)c1ccc(Cl)cc1)C[C@@H]3OC1CC(N)C(O)C(C)O1` (some centres not stated): the growth in assay [1] was -34.1% (active); in assay [2], -28.7% (active); in assay [3], -49.9% (active); in [4], 13.9%; in [5], -9.91% (active); in assay [6], 5.07% (active). Besides, the growth in [7] is -21.8% (active); in assay [8], -28.5% (active); in [9], -28.4% (active); in assay [10] it was 47.8%; in [11], -11.6% (active); in assay [12], -45.3% (active). The growth in assay [13] is -87.3% (active); in [14], -36.6% (active); in assay [15], -13.8% (active); in assay [16], 7.54% (active); in assay [17] it was -45% (active); in [18], -26.2% (active).
